HT1080 IDH1KD tx = toxicity to HT-1080 IDH1 knockdown cells (counter line); hit rate 2% among 360,000; Potency, µM (series often up to 46.1 µM), for inactives: at the top dose activity, negative = toxicity, hits mostly cytotoxic; AID 686971; HT-1080 IDH1 knockdown viability, ATP luminescence, 48 h;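 also: 0% = DMSO wells and -100% = cell-free medium wells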
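In this qHTS, HT-1080 cells depleted of IDH1 are exposed for 48 h at 37 °C to compound titrations. Toxicity is scored from CellTiter-Glo luminescence, with DMSO as full viability and medium alone as none.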
TDP1 cell noCPT = qHTS for Inhibitors of human tyrosyl-DNA phosphodiesterase 1 (TDP1): qHTS in cells in absence of CPT | DT40 Tdp1-/- hTDP1 cells, no CPT, ATP luminescence, 48 h | Potency, µM (doses to about 46.2 µM), without a hit: at the top dose activity change, negative = growth inhibition, hits mostly inhibitors | hit rate 15% among 420,000 | AID 686978, 2013; also: % is scaled to controls: 0 for no effect and ±100 for the full control effect; nearly all actives have a fitted effect of over 55% in size
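Readout: luminescence from CellTiter-Glo after 30 min in the dark at RT. Cells: DT40 Tdp1-/- with stable hTDP1, 400/well. Exposure: compounds alone, ≥48 hr, 37 °C.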
TGFb SMAD3 inh = TGF-b pathway inhibition; HepG2 CAGA-GFP TGF-b/SMAD3 reporter, GFP fluorescence, 18 h; TGF-beta stimulated, 500 pg/mL final; Potency, µM (doses to about 46.1 µM), without a hit: at the highest dose activity, negative = inhibition, usual class: inhibitors; hit rate 1.2% among 410,000; AID 588855; also: % is scaled to controls: 0 for no effect and ±100 for the full control effect; nearly all actives have a fitted effect of over 65% in size
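First, reporter cells (HEPG2 CAGA-GFP) rested 2 h at 37 degrees C. Next, compounds were pinned in and TGF-beta added to 500 pg/mL final. After 18 h, GFP was imaged per cell and summed per well.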
HepG2 viability = HepG2 cytotoxicity, counter-screen for TGF-b inhibitors | Potency, µM (titrated, usually from 46.1 µM), inactives show top-dose activity change, negative = cytotoxicity, most hits filed as cytotoxic | hit rate 0.76% among 410,000 | AID 588856 | HepG2 CAGA-GFP viability, ATP luminescence, 18 h
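CellTiter-Glo luminescence gave cytotoxicity after 18 hours at 37 degrees C. The cells were HepG2 CAGA-GFP in 1% FBS DMEM, stimulated with 500 pg/mL TGF-beta after compound addition. %Activity was normalised to no-cell wells (complete cell-killing) and DMSO (no toxicity), and curves were fitted and classified.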
HT1080-NT tox = kills 2HG-producing HT-1080-NT fibrosarcoma cells; HT-1080-NT fibrosarcoma viability, CellTiter-Glo ATP luminescence, 48 h; Potency, µM (doses to about 46.1 µM), inactives show top-dose activity, negative = less viability, usual class: cytotoxic; AID 686970; hit rate 1.6% among 360,000;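 also: NT is the 2HG producing partner of a matched IDH1 knockdown line; 0% = DMSO-treated cells and -100% = media-only wells without cells; nearly all actives have a fitted effect of over 55% in size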
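Luminescent CellTiter-Glo readout after 48 hours of compound exposure at 37 degrees C defined viability of HT-1080-NT cells. Activity was normalized to DMSO wells and cell-free media wells; concentration-response curves were fitted and assigned curve classes.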
TDP1 cell CPT = DT40-hTDP1 cell growth loss with CPT. chicken DT40 Tdp1-/-;hTDP1 cells + 20 nM CPT, ATP luminescence, 48 h. AID 686979. hit rate 12% among 420,000. Potency, µM (titrated, usually from 46.2 µM), for the others: at the highest dose activity change, negative = growth inhibition, hits mostly inhibitors; also: % is scaled to controls: 0 for no effect and ±100 for the full control effect; nearly all actives have a fitted effect of over 55% in size
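Cell growth measured by CellTiter-Glo luminescence after a minimum 48 h, 37 C compound exposure with 20 nM CPT in Tdp1-knockout DT40 cells stably expressing hTDP1, seeded 400/well; qHTS titration format.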
* hit, by the source's call; [ ] = remark or other dose. Only some compounds are listed: those with a hit (about 17% of all), similar ones and a draw of the others. Calls follow the shape of the dose curve; as a rule, active = well fitted curve in the direction sought with a large enough effect; inconclusive = small, poorly fitted or top-dose-only effect, or another doubt; inactive = no such curve, though single readings can be large; an effect the other way counts as inactive or inconclusive. Potency is read from the fitted curve at half-maximal effect.

`CC1(C(=O)NCCc2ccccc2)Cc2c(-c3ccc(C(N)=O)cc3)ccnc2O1` (centres undefined) gave HT1080 IDH1KD tx 10%, TDP1 cell noCPT inconclusive, TGFb SMAD3 inh 11%, HepG2 viability -47%, HT1080-NT tox 12% and TDP1 cell CPT 16µM*.
COc1ccc2[nH]cc(CCNc3ncncc3-c3ccccc3CN(C)C)c2c1 was read as TDP1 cell noCPT -19% and TDP1 cell CPT -18%.
`C[C@H](NC(=O)C1CCN(C(=O)[C@H](Cc2ccccc2)NC(=O)OC(C)(C)C)CC1)C(=O)O` gave HT1080 IDH1KD tx 22%, TDP1 cell noCPT 1%, TGFb SMAD3 inh 0%, HepG2 viability -5%, HT1080-NT tox 23% and TDP1 cell CPT 10%.
Screening CC(C)c1nnc(NC(=O)c2cccnc2)s1 returned HT1080 IDH1KD tx 5%, TDP1 cell noCPT -3%, TGFb SMAD3 inh 10%, HepG2 viability -59%, HT1080-NT tox 10% and TDP1 cell CPT 11%.
Screening CC(CCc1ccc(O)cc1)NCC(O)c1ccc(O)cc1 (centres undefined) returned TDP1 cell noCPT 7% and TDP1 cell CPT 9%.
For CCCCCCCCCCCCCCCCCCN(CCCCCCCCCCCCCCCCCC)c1ccc(C=O)cc1 the results were TDP1 cell noCPT 1%, TGFb SMAD3 inh 1%, HepG2 viability 4% and TDP1 cell CPT 9%.
`CCOC(=O)C1CCN(C(=O)COC(=O)c2ccc3[nH]c4c(c3c2)CCCC4)CC1` gave HT1080 IDH1KD tx -24%, TDP1 cell noCPT 12µM*, TGFb SMAD3 inh 13%, HepG2 viability -5%, HT1080-NT tox -13% and TDP1 cell CPT 13µM*.
For O=C(NCCN1CCC(n2c(=O)[nH]c3ccccc32)CC1)c1ccccc1 the results were HT1080 IDH1KD tx 0%, TDP1 cell noCPT -1%, HT1080-NT tox 7% and TDP1 cell CPT -2%.
Screening COc1ccc(NC(=O)Cn2ccn(-c3ccc(F)c(F)c3)c(=O)c2=O)cc1Cl returned TDP1 cell noCPT -14%, TGFb SMAD3 inh -5%, HepG2 viability -11% and TDP1 cell CPT -3%.
`O=C(CN1Cc2ccccc2OC(c2ccsc2)C1)N1CCN(Cc2ccc3c(c2)OCO3)CC1` (centres undefined) gave TDP1 cell noCPT 23µM* and TDP1 cell CPT -11%[9.04 µM].
C[C@H](CO)N1C[C@H](C)[C@H](CN(C)S(C)(=O)=O)OCc2ccccc2-c2c(n(C)c3ccccc23)C1=O was read as HT1080 IDH1KD tx 0%, TDP1 cell noCPT -23%, TGFb SMAD3 inh 0%, HepG2 viability -1%, HT1080-NT tox 6% and TDP1 cell CPT -21%.
`CCC(C)Sc1ccc(-c2nc3ccc(C)cn3c2NC2CCCCC2)cc1` (centres undefined) gave TDP1 cell noCPT 8.2µM*, TGFb SMAD3 inh 1%, HepG2 viability -26% and TDP1 cell CPT 7.3µM*.
For Cc1ccc(S(=O)(=O)/C=C2\OCc3ccccc32)cc1 the results were HT1080 IDH1KD tx 16%, TDP1 cell noCPT -27%, HT1080-NT tox 0% and TDP1 cell CPT -28%.
For O=C(CSc1nnc(CCCN2C(=O)c3cccc4cccc(c34)C2=O)n1-c1ccccc1)N1CCN(CCO)CC1 the results were HT1080 IDH1KD tx 14%, TDP1 cell noCPT inconclusive, TGFb SMAD3 inh 1%, HepG2 viability 4%, HT1080-NT tox 4% and TDP1 cell CPT inconclusive.
`COc1ccc(CCNC(=O)c2cc(S(=O)(=O)N(C)c3ccccc3)ccc2Cl)cc1` gave HT1080 IDH1KD tx 0%, TDP1 cell noCPT 7.3µM*, TGFb SMAD3 inh -18%, HepG2 viability -3%, HT1080-NT tox 0% and TDP1 cell CPT 18µM*.
`Cc1cccc(CNC(=O)c2cc3cc(S(=O)(=O)N4CCCCC4)ccc3n2C)c1` gave TDP1 cell noCPT 18µM*, TGFb SMAD3 inh 9%, HepG2 viability -26% and TDP1 cell CPT inconclusive.
`CC1CCN(CCCNC(=O)c2cc3c(Cl)nc4ccccc4c3s2)CC1` gave HT1080 IDH1KD tx -2%, TDP1 cell noCPT inconclusive, TGFb SMAD3 inh inconclusive, HepG2 viability -94%, HT1080-NT tox inconclusive and TDP1 cell CPT inconclusive.
`CCOC(=O)C1CCCC(NS(=O)(=O)c2ccc(NC(C)=O)cc2)C1` (centres undefined) gave HT1080 IDH1KD tx 1%, TDP1 cell noCPT -9%, TGFb SMAD3 inh 11µM*, HepG2 viability -13%, HT1080-NT tox -2% and TDP1 cell CPT inconclusive.
Screening COc1cc(NC(=O)c2cccc(S(=O)(=O)N3CCCCC3)c2)cc(OC)c1OC returned HT1080 IDH1KD tx -8%, TDP1 cell noCPT inconclusive, TGFb SMAD3 inh -1%, HepG2 viability -21%, HT1080-NT tox -6% and TDP1 cell CPT 23µM*.
For c1ccc(-c2csc3ncnc(NCCCN4CCOCC4)c23)cc1 the results were HT1080 IDH1KD tx inconclusive, TDP1 cell noCPT 13µM*, TGFb SMAD3 inh 7%, HepG2 viability 4%, HT1080-NT tox -25% and TDP1 cell CPT 12µM*.
Fc1ccc(Nc2c(-c3ccco3)nc3ccccn23)cc1 was read as HT1080 IDH1KD tx 0%, TDP1 cell noCPT 5.8µM*, TGFb SMAD3 inh inconclusive, HepG2 viability -23%, HT1080-NT tox 1% and TDP1 cell CPT 15µM*.
CC(=O)Nc1ccc(S(=O)(=O)N2CCCc3ccccc32)cc1 was read as HT1080 IDH1KD tx 7.1µM*, TDP1 cell noCPT 9.2µM*, TGFb SMAD3 inh inconclusive, HepG2 viability -1%, HT1080-NT tox 8.9µM* and TDP1 cell CPT 6.5µM*.
